A short description of assay [1]: qHTS assay for measurement of the activity of small molecule inhibitors on Zika virus induced Caspase-3 activity in human astrocytoma cells (AID 1224859). Put shortly:
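In SNB-19 cells plated at 250 cells/well and grown 16-20 h, compounds were applied 1 h before ZIKV (2 FFU/cell). Six hours later caspase-3/7 luminescence was recorded.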
For orientation: In qHTS, concentration-response curves come from the screen itself.

The nature of assay [2]: qHTS assay to identify small molecule inhibitors of chordoma cells - UCH-1 (AID 1259355). Also: nearly all actives have a fitted effect of over 55% in size. Also: potency is read from the fitted curve at half-maximal effect; series mostly up to about 46 µM. In short, it runs like this:
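Luminescent ATP read-out (CellTiter-Glo, 30min at room temperature) measured viability of UCH-1 cells exposed for 48hr to test drugs at 15 concentrations, co-dosed with a five-agent combination of auranofin, camptothecin, doxorubicin, rubitecan and topotecan.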

The nature of assay [3]: qHTS assay to identify small molecule inhibitors of chordoma cells - UCH-2 (AID 1259356). Also: series mostly up to about 46 µM.
Assay [4] can be described thus: P-glycoprotein substrates identified in KB-8-5-11 adenocarcinoma cell line, qHTS therapeutic library screen (AID 1346987). Also: nearly all actives have a fitted effect of over 65% in size. Also: potency is read from the fitted curve at half-maximal effect. In short, it runs like this: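 Steps: plate 500 KB-8-5-11 cells/well in DMEM + 10% FCS (colchicine removed); pin compounds in dose-response; incubate 72 h, 37 degree C, 5% CO2; add CellTiter-Glo, 5 min; read luminescence.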
Assay [5] is described as follows: Natriuretic polypeptide receptor (hNpr1) antagonism - Pilot counterscreen GloSensor control cell line (AID 1347045; calls by dose curve; also: series mostly up to about 38 µM). Put shortly:
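Luminescence was read before and 20 min after adding 50 uM SNP, which stimulates soluble guanylyl cyclase. The HEK293 cells expressing the GloSensor cGMP sensor had been preloaded with 2% reagent for 2 h and treated with compound.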
In general terms: The purpose of a counterscreen is to sort out artefacts and off-target activity.

Assay [6] has as its target Atrial natriuretic peptide receptor 1 (Homo sapiens) (UniProt P16066). Briefly: Natriuretic polypeptide receptor (hNpr1) antagonism - Pilot screen (AID 1347049; calls by dose curve;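 also: agonist-evoked cGMP luminescence read 20 min after hNppA addition; series mostly up to about 58 µM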). In short, it runs like this:
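HEK293 cells co-expressing hNpr1 and the GloSensor pGS-40F cGMP luciferase sensor were preloaded with 2% GloSensor reagent for 2 h. Compounds were added for 30 min at room temperature, then cells were stimulated with 0.1 nM hNppA for 20 min before luminescence readout.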

For assay [7], the target named is Atrial natriuretic peptide receptor 2 (Homo sapiens) (UniProt P20594). Briefly: Natriuretic polypeptide receptor (hNpr2) antagonism - Pilot subtype selectivity assay (AID 1347050; calls by dose curve). In short, it runs like this: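 cGMP-sensor HEK293/hNpr2 cells; 2% GloSensor reagent 2 h RT; compounds 30 min; baseline luminescence read; 1 nM hNppC agonist 20 min RT; final luminescence read by CCD camera. Antagonism = reduced post-agonist signal.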

Assay [8] in a line: NS1 protein of Zika virus - qHTS assay to identify small molecule inhibitors in human HEK 293 cells (AID 1347053). Also: series mostly up to about 46 µM; nearly all actives have a fitted effect of over 55% in size. Put shortly:
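HEK 293; 20 h pre-culture, 37 C/5% CO2; cpd 1 h pre-infection; ZIKV MR766, MOI = 0.5, 24 h, 37 C; TR-FRET NS1 readout (two anti-NS1 Abs); norm. to no-virus vs infected.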

Assay [9] deals with T1, Tyrosine-protein phosphatase non-receptor type substrate 1 (Homo sapiens) + Leukocyte surface antigen CD47 (Homo sapiens) (UniProt P78324+Q08722). As to the kind of experiment: CD47-SIRPalpha protein protein interaction - LANCE assay qHTS validation (AID 1347057; active = well fitted curve in the direction sought with a large enough effect in the signal ratio, with a control signal flat, not every such curve was filed as active; the % refers to the signal ratio; also: series mostly up to about 38 µM). In short, it runs like this:
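First, His-tagged CD47 and Eu-labelled anti-His antibody met the compound for 30 min; next, site-specifically biotinylated SIRPalpha was added for 30 min; finally streptavidin-APC was added before reading the TR-FRET ratio.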
A general note: In TR-FRET formats the signal depends on donor and acceptor labels being close together.

Assay [10] concerns the target T1, Tyrosine-protein phosphatase non-receptor type substrate 1 (Homo sapiens) + Leukocyte surface antigen CD47 (Homo sapiens). Briefly: CD47-SIRPalpha protein protein interaction - HTRF assay qHTS validation (AID 1347058; active = well fitted curve in the direction sought with a large enough effect in the signal ratio, not every such curve was filed as active; the % refers to the signal ratio; also: series mostly up to about 38 µM). Put shortly:
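TR-FRET read (Ch1/Ch2 ratio) of soluble extracellular CD47 and Avi-biotinylated SIRPalpha domains in PBS pH 7.4 with 0.05% IGEPAL; 7-point compound titration. Sequential 30 min room-temperature steps; non-biotinylated SIRPalpha as control inhibitor.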

Assay [11] has the same target. As to the kind of experiment: CD47-SIRPalpha protein protein interaction - Alpha assay qHTS validation (AID 1347059).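 Also: bead proximity luminescence from CD47 binding SIRPalpha after compound preincubation with SIRPalpha.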 Put shortly: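 Soluble extracellular domains: Avi-tag biotinylated SIRPalpha (25 nM) preincubated 30 min RT with compound, then 6His-CD47 (12.5 nM) 30 min; Ni-NTA acceptor and streptavidin donor beads (10 ug/mL) 30 min, AlphaScreen read. PBS pH 7.4, 0.05% IGEPAL.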

Assay [12] addresses Parathyroid hormone/parathyroid hormone-related peptide receptor (Homo sapiens) (UniProt Q03431). Briefly: qHTS for PTHR1 Agonists: Optimization Screen against the NCGC LOPAC library (AID 1347079).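 Also: GloSensor cAMP luminescence in HEK-293 GP2 cells expressing human PTHR1 with IBMX.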 Put shortly: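 Agonist readout: GloSensor cAMP luminescence, read after 15 min at room temperature. HEK-293-derived GP2 line carries PTHR1; compounds tested as a titration for 1 hr at 37C in presence of IBMX. M-PTH (1-15) served as control.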

The nature of assay [13]: qHTS of pediatric cancer cell lines to identify multiple opportunities for drug repurposing: Primary screen for TC32 cells (AID 1347089). Also: nearly all actives have a fitted effect of over 60% in size. Put shortly: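 Measured quantity: luminescence from CellTiter-Glo, reflecting metabolically active TC32 cells following 48 h of compound. Curves came straight from multi-point titrations, with 8 or 11 points in primary and 11 in confirmatory screening.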

Assay [14] in a line: qHTS of pediatric cancer cell lines to identify multiple opportunities for drug repurposing: Primary screen for DAOY cells (AID 1347090). Also: series mostly up to about 46 µM; nearly all actives have a fitted effect of over 55% in size. Put shortly:
(§1)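 Eight- or eleven-point concentration series, 48 h treatment at 37 degrees C in growth media; readout CellTiter-Glo luminescence. Potency and efficacy were taken from the concentration-response curves.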

Assay [15] in a line: qHTS of pediatric cancer cell lines to identify multiple opportunities for drug repurposing: Primary screen for SJ-GBM2 cells (AID 1347091). Also: potency is read from the fitted curve at half-maximal effect. In short, it runs like this: as §1
A short description of assay [16]: qHTS of pediatric cancer cell lines to identify multiple opportunities for drug repurposing: Primary screen for A673 cells (AID 1347092). Also: nearly all actives have a fitted effect of over 45% in size. Put shortly:
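Cells are plated, rested 5 h, dosed by pintool, incubated 48 h, then lysed with CellTiter-Glo and read by luminescence. DMSO is the neutral control; bortezomib at 2.3 uM final is the positive control.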

Unmarked numbers belong to inactive results. Results filed as inconclusive are left out. Activity calls are given as the source filed them. Unless noted, calls follow the shape of the dose curve; as a rule, active = well fitted curve in the direction sought with a large enough effect; inconclusive = small, poorly fitted or top-dose-only effect, or another doubt; inactive = no such curve, though single readings can be large; an effect the other way counts as inactive or inconclusive.

The values below come from PubChem BioAssay (NCATS).

Chain of Atrial natriuretic peptide receptor 1 (Homo sapiens) (P16066 whole entry, looked up): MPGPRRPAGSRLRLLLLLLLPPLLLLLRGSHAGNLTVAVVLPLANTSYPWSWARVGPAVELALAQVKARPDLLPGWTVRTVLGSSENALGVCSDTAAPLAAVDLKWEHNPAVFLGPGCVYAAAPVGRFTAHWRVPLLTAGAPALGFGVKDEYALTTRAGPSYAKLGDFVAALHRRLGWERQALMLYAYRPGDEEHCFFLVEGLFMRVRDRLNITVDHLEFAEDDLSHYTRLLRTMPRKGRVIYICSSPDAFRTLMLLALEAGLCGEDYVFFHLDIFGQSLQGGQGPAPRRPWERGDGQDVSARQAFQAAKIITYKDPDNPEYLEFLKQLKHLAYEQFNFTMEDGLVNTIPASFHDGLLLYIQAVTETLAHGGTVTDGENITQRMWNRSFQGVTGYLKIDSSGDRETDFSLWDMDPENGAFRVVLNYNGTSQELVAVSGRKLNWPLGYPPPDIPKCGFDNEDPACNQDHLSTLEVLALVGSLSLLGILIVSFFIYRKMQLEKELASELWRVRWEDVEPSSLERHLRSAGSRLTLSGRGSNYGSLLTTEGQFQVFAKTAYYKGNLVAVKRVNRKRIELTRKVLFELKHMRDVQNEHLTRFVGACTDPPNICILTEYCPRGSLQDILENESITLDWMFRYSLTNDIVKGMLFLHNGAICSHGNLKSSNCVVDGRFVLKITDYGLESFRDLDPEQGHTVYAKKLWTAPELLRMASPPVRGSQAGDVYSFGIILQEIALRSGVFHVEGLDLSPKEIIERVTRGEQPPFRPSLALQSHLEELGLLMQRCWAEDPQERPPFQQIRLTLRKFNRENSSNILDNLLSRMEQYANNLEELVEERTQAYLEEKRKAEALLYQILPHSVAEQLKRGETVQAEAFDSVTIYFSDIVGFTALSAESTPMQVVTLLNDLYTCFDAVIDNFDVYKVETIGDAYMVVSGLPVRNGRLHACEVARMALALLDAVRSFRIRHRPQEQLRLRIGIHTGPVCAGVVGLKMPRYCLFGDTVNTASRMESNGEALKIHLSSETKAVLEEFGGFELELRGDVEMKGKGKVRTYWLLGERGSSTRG
Chain of Parathyroid hormone/parathyroid hormone-related peptide receptor (Homo sapiens) (Q03431 whole entry, looked up): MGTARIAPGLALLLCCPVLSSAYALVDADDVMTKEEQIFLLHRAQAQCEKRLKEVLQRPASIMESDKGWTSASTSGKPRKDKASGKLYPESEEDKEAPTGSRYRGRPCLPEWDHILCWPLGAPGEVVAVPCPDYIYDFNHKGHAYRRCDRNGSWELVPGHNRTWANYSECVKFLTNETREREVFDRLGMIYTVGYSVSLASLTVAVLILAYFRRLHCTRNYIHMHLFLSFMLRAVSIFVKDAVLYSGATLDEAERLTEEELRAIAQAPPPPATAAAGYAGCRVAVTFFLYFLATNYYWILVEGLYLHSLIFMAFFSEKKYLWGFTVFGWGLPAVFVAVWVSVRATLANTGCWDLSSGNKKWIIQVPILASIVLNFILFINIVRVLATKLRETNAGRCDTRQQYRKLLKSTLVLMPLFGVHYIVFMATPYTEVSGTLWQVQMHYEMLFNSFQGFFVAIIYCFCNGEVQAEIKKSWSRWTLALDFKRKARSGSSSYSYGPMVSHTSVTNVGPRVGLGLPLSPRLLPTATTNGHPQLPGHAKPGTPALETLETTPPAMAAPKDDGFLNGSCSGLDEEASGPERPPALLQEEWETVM
T1 sequence (P78324 whole entry, looked up): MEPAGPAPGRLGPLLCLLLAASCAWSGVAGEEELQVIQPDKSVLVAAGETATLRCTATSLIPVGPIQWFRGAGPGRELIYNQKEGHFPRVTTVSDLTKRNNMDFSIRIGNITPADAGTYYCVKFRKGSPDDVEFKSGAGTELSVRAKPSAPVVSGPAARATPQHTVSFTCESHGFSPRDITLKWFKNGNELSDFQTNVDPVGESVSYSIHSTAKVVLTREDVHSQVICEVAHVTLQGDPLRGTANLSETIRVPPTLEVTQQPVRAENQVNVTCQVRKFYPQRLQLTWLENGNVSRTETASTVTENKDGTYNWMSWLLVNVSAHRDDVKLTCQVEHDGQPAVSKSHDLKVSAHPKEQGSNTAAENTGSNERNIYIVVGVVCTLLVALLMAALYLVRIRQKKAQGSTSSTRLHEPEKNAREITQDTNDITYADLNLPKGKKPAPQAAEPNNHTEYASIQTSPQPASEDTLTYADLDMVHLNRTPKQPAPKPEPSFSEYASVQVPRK
T1 sequence (Q08722 whole entry, looked up): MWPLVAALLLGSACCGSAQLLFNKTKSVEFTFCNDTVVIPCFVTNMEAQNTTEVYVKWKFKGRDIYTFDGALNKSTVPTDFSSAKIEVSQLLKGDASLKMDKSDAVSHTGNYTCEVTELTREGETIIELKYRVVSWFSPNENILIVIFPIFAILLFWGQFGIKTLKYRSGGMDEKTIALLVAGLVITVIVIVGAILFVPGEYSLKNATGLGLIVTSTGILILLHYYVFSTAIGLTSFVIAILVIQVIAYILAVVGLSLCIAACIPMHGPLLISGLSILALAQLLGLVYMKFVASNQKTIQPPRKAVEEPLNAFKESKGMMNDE
Chain of Atrial natriuretic peptide receptor 2 (Homo sapiens) (P20594 whole entry, looked up): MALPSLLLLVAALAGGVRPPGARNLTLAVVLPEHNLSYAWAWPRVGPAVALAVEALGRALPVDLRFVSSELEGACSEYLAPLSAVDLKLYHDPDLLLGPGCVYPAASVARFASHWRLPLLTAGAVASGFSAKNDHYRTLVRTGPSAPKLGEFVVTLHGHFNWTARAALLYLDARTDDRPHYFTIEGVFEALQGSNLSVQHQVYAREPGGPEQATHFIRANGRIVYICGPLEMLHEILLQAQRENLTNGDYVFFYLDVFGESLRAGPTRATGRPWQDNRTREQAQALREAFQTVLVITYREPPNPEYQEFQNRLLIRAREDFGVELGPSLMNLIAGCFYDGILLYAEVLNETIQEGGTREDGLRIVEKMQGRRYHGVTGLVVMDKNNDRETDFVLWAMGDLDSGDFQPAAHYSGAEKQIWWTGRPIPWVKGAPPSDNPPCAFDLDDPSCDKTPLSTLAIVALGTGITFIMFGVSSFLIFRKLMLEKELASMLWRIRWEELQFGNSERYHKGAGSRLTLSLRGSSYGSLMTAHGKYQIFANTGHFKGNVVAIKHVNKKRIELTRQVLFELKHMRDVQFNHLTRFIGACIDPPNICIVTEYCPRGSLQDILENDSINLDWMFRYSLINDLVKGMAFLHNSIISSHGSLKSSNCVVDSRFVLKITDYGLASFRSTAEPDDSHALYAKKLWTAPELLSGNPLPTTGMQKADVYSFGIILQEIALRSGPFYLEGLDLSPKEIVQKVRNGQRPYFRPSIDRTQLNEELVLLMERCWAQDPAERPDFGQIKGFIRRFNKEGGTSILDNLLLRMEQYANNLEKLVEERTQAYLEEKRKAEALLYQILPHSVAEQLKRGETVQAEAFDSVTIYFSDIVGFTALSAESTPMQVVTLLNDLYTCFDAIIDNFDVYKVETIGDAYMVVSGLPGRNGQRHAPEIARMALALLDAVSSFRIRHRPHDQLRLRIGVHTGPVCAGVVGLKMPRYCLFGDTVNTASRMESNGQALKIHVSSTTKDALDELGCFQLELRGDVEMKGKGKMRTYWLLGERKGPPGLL

Consider `C[C@H](CS)C(=O)N1CCC[C@H]1C(=O)O`, for which the result in [1], in assay [8], in assay [9], in assay [10] and in [12] was inactive. For the same molecule, the Potency result in [2], in [3], in assay [4], in [5], in assay [6] and in assay [7] was “inactive” throughout. For the same molecule, the Potency entry in [11], in assay [13], in [14], in assay [15] and in [16] was “inactive” in each case.
In the case of `CC(C)(C)c1ccc(C(=O)CCCN2CCC(OC(c3ccccc3)c3ccccc3)CC2)cc1`, the outcome in [1], in [8], in assay [9] and in [12] was inactive. Besides, the Potency in [2] was 15.8 µM (active); in assay [4] it was 20.6 µM (active); in assay [15], 26.6 µM (active). Further, the Potency result in assay [3], in assay [6], in assay [7], in assay [11] and in [13] was “inactive” throughout.
On to `O=C(O)CN(CCN(CC(=O)O)CC(=O)O)CCN(CC(=O)O)CC(=O)O`, for which the call in assay [1], in [8], in assay [9] and in assay [12] was inactive. The Potency result in assay [2], in assay [3], in assay [4], in assay [6], in assay [7] and in assay [13] was “inactive” throughout. Besides, the Potency result in assay [14], in [15] and in assay [16] was “inactive” in each case.
As to `CSc1ccc(C(=O)c2[nH]c(=O)[nH]c2C)cc1`, the result in assay [1], in assay [8] and in [9] was inactive. In addition, the Potency entry in assay [2], in [3], in [5], in [6], in assay [7] and in assay [11] was “inactive” each time. The Potency result in assay [13], in assay [14], in assay [15] and in [16] was “inactive” each time.
For `COCCCC/C(=N\OCCN)c1ccc(C(F)(F)F)cc1`, the call in assay [1], in assay [8], in assay [9] and in assay [12] was inactive. Besides, the Potency result in assay [2], in assay [6], in [7], in assay [11], in assay [13] and in assay [14] was “inactive” each time. The Potency result in [15] is “inactive”.
In the case of `CN(C)CCCN1c2ccccc2Sc2ccc(C(F)(F)F)cc21`, the molecule was called inactive in assay [1], in [8] and in [12]. The Potency result in assay [2], in assay [3] and in assay [6] was “inactive” each time.
With `CCNC(=O)N1CCN(CCCC(c2ccc(F)cc2)c2ccc(F)cc2)CC1`, the call in [1], in assay [8], in assay [9] and in [12] was inactive. Also, the Potency result in assay [2], in assay [3], in assay [11], in [13], in assay [15] and in [16] was “inactive” in each case. Moreover, the Potency in assay [4] is 16.4 µM (active).
For `CCCCOCCOCCOCc1cc2c(cc1CCC)OCO2`, the molecule was classed as inactive in assay [1] and in assay [8]. For the same molecule, the Potency result in assay [2], in [3], in [4], in [13], in assay [14] and in assay [15] was “inactive” throughout. Also, the Potency entry in assay [16] is “inactive”.
For the molecule `CN(C(=O)CCCOc1ccc2[nH]c(=O)ccc2c1)C1CCCCC1`, the call in assay [1], in assay [8], in assay [9] and in assay [12] was inactive. The Potency entry in [2], in [3], in assay [6], in assay [7], in assay [11] and in assay [13] was “inactive” in each case. The Potency entry in assay [15] and in assay [16] was “inactive” throughout.
For `NC(N)=NC(=O)Cc1c(Cl)cccc1Cl`, the call in assay [1], in [8], in assay [9], in assay [10] and in [12] was inactive. The Potency result in [2], in [3], in assay [5], in assay [6], in assay [7] and in assay [11] was “inactive” each time. Besides, the Potency entry in assay [13], in assay [15] and in assay [16] was “inactive” each time.
